RORgamma inh: inhibitors of mouse ROR gamma transcriptional activity; Drosophila S2 Gal4-RORgamma UAS-luciferase reporter, 20 h; Potency, µM (top dose mostly 53.6 µM), without a hit: top-dose activity change, negative = inhibition, usual class: inhibitors; 310,000 tested, 5.4% active; note: potency is the fitted concentration of half-maximal effect; nearly all actives have a fitted effect of over 60% in size
Target sequence (P51450 whole entry, looked up, the tested form may be a part): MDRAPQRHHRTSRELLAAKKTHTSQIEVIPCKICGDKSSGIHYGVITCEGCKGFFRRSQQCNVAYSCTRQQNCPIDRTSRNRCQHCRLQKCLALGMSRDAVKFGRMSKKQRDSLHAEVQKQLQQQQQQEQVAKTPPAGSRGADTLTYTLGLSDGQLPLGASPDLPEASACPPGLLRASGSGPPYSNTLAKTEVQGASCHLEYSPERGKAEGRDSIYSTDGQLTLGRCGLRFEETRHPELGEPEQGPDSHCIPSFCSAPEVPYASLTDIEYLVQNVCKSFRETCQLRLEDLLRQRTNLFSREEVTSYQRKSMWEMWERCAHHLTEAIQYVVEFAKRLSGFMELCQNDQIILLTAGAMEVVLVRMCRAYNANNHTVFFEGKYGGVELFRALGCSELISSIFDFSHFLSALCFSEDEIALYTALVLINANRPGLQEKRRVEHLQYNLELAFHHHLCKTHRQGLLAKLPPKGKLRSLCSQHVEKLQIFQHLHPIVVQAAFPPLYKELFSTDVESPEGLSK
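Using a luciferase readout, inhibitors were identified by reduced reporter activity in Drosophila cells coexpressing a copper-inducible Gal4–ROR gamma fusion and UAS-driven Photinus luciferase, incubated 20 hr after 700 uM copper sulfate.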
DT40 TDP1 no CPT: qHTS for Inhibitors of human tyrosyl-DNA phosphodiesterase 1 (TDP1): qHTS in cells in absence of CPT. DT40 Tdp1-/- hTDP1 cells, no CPT, ATP luminescence, 48 h. Potency, µM (highest dose often 46.2 µM), for the others: at the highest dose activity change, negative = growth inhibition, actives largely listed as inhibitors. 420,000 tested, 15% active. AID 686978, 2013; note: potency is the fitted concentration of half-maximal effect; nearly all actives have a fitted effect of over 55% in size
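Chicken DT40 Tdp1-/- cells complemented with human TDP1, screened without camptothecin (DMSO vehicle only), 400 cells/well. Compounds pin-transferred, cells incubated at 37 °C for at least 48 hr. Growth read as ATP-dependent luminescence (CellTiter-Glo, 30 min at RT).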
TDP1 cell CPT: growth inhibition of DT40 Tdp1-/-;hTDP1 cells with camptothecin (screen for TDP1 inhibitors) | chicken DT40 Tdp1-/-;hTDP1 cells + 20 nM CPT, ATP luminescence, 48 h | Potency, µM (top dose mostly 46.2 µM), for the others: top-dose activity change, negative = growth inhibition, most hits filed as inhibitors | 420,000 tested, 12% active | AID 686979; note: potency is the fitted concentration of half-maximal effect; nearly all actives have a fitted effect of over 55% in size
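Cell growth measured by CellTiter-Glo luminescence after a minimum 48 h, 37 C compound exposure with 20 nM CPT in Tdp1-knockout DT40 cells stably expressing hTDP1, seeded 400/well; qHTS titration format.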
VP16 counter: Gal4-VP16 reporter inhibition counter-screen | Drosophila S2 Gal4-VP16 UAS-luciferase, luminescence, 20 h | Potency, µM (doses to about 53.6 µM), without a hit: at the top dose activity, negative = inhibition, hits mostly inhibitors | 310,000 tested, 3.5% active | AID 2546;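 note: Gal4-VP16 expression switched on by copper sulfate through the metallothionein promoter; potency is the fitted concentration of half-maximal effect; nearly all actives have a fitted effect of over 50% in size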
ELG1 DNA repair: ELG1-dependent DNA repair inhibition; 330,000 tested, 2.3% active; HEK293T ELG1-luciferase reporter, luminescence, 16 h; DNA damage induced by 5-fluorouridine; Potency, µM (titrated, usually from 46.1 µM), without a hit: top-dose activity change, negative = inhibition, usual class: inhibitors; note: potency is the fitted concentration of half-maximal effect; nearly all actives have a fitted effect of over 55% in size
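Cells (2,000 per well) received 5-fluorouridine plus test compound or DMSO and were incubated 16 hr at 37 °C, 5% CO2. Luciferase activity was read by luminescence 30 min after ONE-Glo addition; signal suppression marked inhibition of damage-induced ELG1 function.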
IL-1B inflam inh: inhibitors of inflammasome signaling (IL-1 beta secretion); THP-1 LPS/ATP IL-1B secretion, AlphaLISA, 16 h; active compounds read low; 360,000 tested, 4.7% active; activity change, % at 57.5 µM; AID 743279; in the data active = activity change below about -50%; inconclusive = mostly about -30% to -49%
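Secreted IL-1B measured by AlphaLISA bead assay after 16 h compound exposure of THP-1 cells; compounds (final up to 57.5 uM) added 1 h before LPS (250 ng/mL) and ATP (1.25 mM) stimulation; lower signal means less secretion.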
An asterisk follows results filed as active; ? = inconclusive; · = no result shown; [ ] = another dose, or the depositor's remark. This is a sample that favours compounds with a hit; in the whole collection about 21% have one here. Unless noted, calls come from the whole dose curve; as a rule, active = well fitted curve in the direction sought with a large enough effect; inconclusive = small, poorly fitted or top-dose-only effect, or another doubt; inactive = no such curve, though single readings can be large; an effect the other way counts as inactive or inconclusive. % is set by controls: 0 for no effect and ±100 for the full control effect.

SMILES | RORgamma inh | DT40 TDP1 no CPT | TDP1 cell CPT | VP16 counter | ELG1 DNA repair | IL-1B inflam inh
O=C(COC(=O)c1ccccc1C(=O)c1ccc(Cl)cc1)NCc1ccccc1 | 7% | 18µM* | ? | -8% | -2% | -69*
COc1cccc(/C=N/Nc2cc(Cl)nc(C)n2)c1O | 0.5µM* | 1% | 5% | 2.8µM* | ? | 14
Cc1cccc(NC(=O)COc2ccc(Br)cc2/C=N/O)c1 | 5.6µM* | -30% | -28% | 5µM* | ? | -1
Cc1ccccc1/C=N/N1C(=O)CSC1=S | -24% | -20% | -14% | -5% | 6% | -5
Cc1cnc(CN2CCc3c([nH]c4ccccc34)C2CC(C)C)[nH]1 (stereo not given) | -33% | ? | ? | 11% | -7% | ?
Cc1nn(-c2ccccc2)c(C)c1C(=O)OC(C)C(=O)NC1CCCCC1C (stereo not given) | · | 21µM* | 13µM* | · | ? | 23
CCCS(=O)(=O)Nc1ccc(Nc2c3ccccc3nc3ccccc23)c(OC)c1 | · | 0.16µM* | 0.16µM* | · | · | -94*
CNc1ccccc1C(C)(C)c1cc(C)[nH]n1 | -17% | ? | 16µM* | 3% | -2% | 6
CC1(C(=O)NS(=O)(=O)Cc2cccc(Cl)c2)CCN1C(=O)CCc1cccs1 (stereo not given) | · | 4% | -2% | · | · | -4
CC(C)c1ccc(NC(=O)c2cc(-c3cc(F)ccc3OCC3CCCO3)n[nH]2)cc1 (stereo not given) | · | ? | ? | · | · | -11
O=C(O)CCCSc1nccn1-c1ccccc1 | -15% | -14% | -2% | -2% | 2% | 0
CCOC(=O)c1c(C)oc2c1c1c(c3ccccc32)OCN(Cc2ccccn2)C1 | 7.1µM* | ? | ? | 11µM* | ? | -75*
O=C(CSc1nc2nn(-c3ccccc3)c(=O)c-2c2n1CCCCC2)Nc1ccccc1[N+](=O)[O-] | · | ? | 21µM* | · | ? | 4
N#CCCn1c(=O)c(-c2ccc(F)cc2)nc2cnc(OCc3ccccc3)nc21 | -18% | 16% | 8% | -3% | · | ·
COc1cc(/C=C2/C(C)=C(C#N)c3nc(N)c(C#N)c(C)c32)ccc1OCC(=O)O | 4% | -14% | ? | -7% | -17% | -23
COc1ccc(Cn2cc(S(=O)(=O)c3ccc(C)cc3)c(=O)c3cc(F)ccc32)cc1 | · | -13% | -24% | · | · | ·
O=C(CN1CCN(Cc2ccc(F)cc2)C1=O)NC1CCCC1 | -1% | -16% | -9% | 10% | 7% | 3
COc1ccc(CN2C(=O)C(C)N(C(=O)c3c(F)cccc3F)c3ccccc32)cc1 (stereo not given) | 2% | 8.2µM* | 13µM* | 0% | ? | 8
Nc1c2c(nc3ccc(Br)cc13)N(Cc1ccccc1)CC2 | ? | 21µM* | ? | 4% | -6% | ?
N#Cc1cnn(-c2ccccc2)c1N | 1% | -6% | -14% | 0% | 15% | -1
O=C(Nc1cc(-c2nc3ccccc3o2)ccc1Cl)c1ccc(Br)o1 | · | -13% | -27% | · | · | ·
CCC#CCOCC(=S)Nc1ccccc1 | -6% | · | · | 1% | · | ·
CCN1C(=O)C2(c3ccccc31)c1c(oc3ccc(F)cc3c1=O)C(=O)N2CCCOC (stereo not given) | · | -8% | ? | · | · | ·
COc1ccc(-n2c(SCC(=O)c3ccccc3)nc3c([nH]c4ccccc43)c2=O)cc1 | · | -13% | -18% | · | · | ·
O=C(COc1ccc(F)cc1)NCc1ccc2c(c1)CCN2C(=O)c1ccc(F)cc1 | · | -23% | -19% | · | · | ·
CCn1c(-c2ccc(Cl)cc2)n[nH]c1=S | 10µM* | -16% | -1% | 13µM* | -7% | -6

Screening results: PubChem BioAssay, National Center for Advancing Translational Sciences (NCATS)
